Molecules are shown by their SMILES. Active and inactive are the calls of the source. Rule for the calls: active = hit-call score of the fitted dose curve at least 0.9, where 1 is the maximum; inactive = score below 0.9.

A short description of this assay: CCTE_Padilla_ZF_144hpf_TERATOSCORE: (Legacy) CCTE's 144 Hour Post-fertilization zebrafish Assay Teratoscore, Padilla Lab (AID 2283679).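 For AC50: teratogenicity score from eye scoring of death hatching and malformations at 144 hpf; higher score means more developmental defects relative to DMSO baseline.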 From the text:
CCTE_Padilla_ZF_144hpf is a whole embryo, multiplexed assay. Zebrafish embryos were exposed to chemicals starting 6 hr post-fertilization for 5 days in 96-well plates. Developing larvae were examined microscopically daily for malformation and mortality.CCTE_Padilla_ZF_144hpf_TERATOSCORE is one of one assay component(s) measured or calculated from the CCTE_Padilla_ZF_144hpf assay. It is designed to make measurements of developmental malformations and mortality as detected with brightfield microscopy.Data from the assay component CCTE_Padilla_ZF_144hpf_TERATOSCORE was analyzed into 1 assay endpoint. This assay endpoint, CCTE_Padilla_ZF_144hpf_TERATOSCORE, was analyzed in the positive analysis fitting direction relative to DMSO as the negative control and baseline of activity. Using a type of morphological reporter, gain-of-signal activity can be used to understand changes in developmental defect as they relate to the whole embryo. To generalize the intended target to other relatable targets, this assay endpoint is annotated to the malformation intended target family, where the subfamily is total.
Zebrafish husbandry: Wild type adult zebrafish (Danio rerio; undefined outbred stock obtained from Aquatic Research Organisms, Hampton, NH, 03842) were housed in an AAALAC-approved animal facility at 28C with a 14:10 h light: dark cycle (lights on at 08:30 h). Adult fish (2-3 females per male; density = 15-20 adults per tank) were kept in one of several 9-liter (L) flow-through colony tanks (Aquaneering Inc., San Diego, CA). All adults in a colony tank were placed in a 2 L (static) breeding tank (Aquatic Habitats, Apopka, FL) one hour prior to light onset. Typically, adults from two to three colony tanks were mated on the same day. Two hours after light onset the adults were returned to the colony tank. All embryos were gathered from each breeder tank, pooled, and placed in a 28C water bath for 2 h, followed by two washes with 0.06% bleach (v/v) in 10% Hanks' Balanced Salt Solution (13.7 mM NaCl 0.54 mM KCl, 25 uM Na2HPO4, 130 uM CaCl2 100 um MgSO4 and 420 um NaHCO3,), hereafter referred to as Hanks' solution, for 5 min in order to remove any residual bacteria or fungi. Immediately following washing, the embryos were examined, and healthy embryos were separated from dead or unfertilized eggs and moved into fresh Hanks'. Single Concentration Study: The chemicals were arrayed on a 96-well stock plate, 80 chemicals per plate, 20 mM concentration of each, with 16 DMSO (vehicle) controls. The embryos were exposed to the chemicals (80 Mfinal concentration, renewed daily) by immersion from 0 dpf until 5 dpf. Eighty micromolar was chosen as the highest concentration for two reasons (1) because the stock solutions were prepared at 20 mM in 100% DMSO. On 6 dpf, each embryo/larva was assessed for viability, hatching status and malformations. There were 4 embryos per concentration per chemical (each embryo on a separate microtiter plate). […] Chemical exposures: Zebrafish embryos were exposed in 96-well plates. Briefly, on day 0, approximately 6-8 h after fertilization, zebrafish embryos (with chorions) were placed 1 embryo per well in Millipore Multiscreen Nylon mesh plates (catalog number MANMN4050, Millipore Corp, Bedford, MA) and exposed to nominal concentrations of the chemicals. In each well, 1 ul of the chemical in DMSO from the stock plate was diluted with 250 ul of 10% Hanks' solution; the final DMSO concentration was 0.4% (v/v) in all wells; vehicle controls receives DMSO only. Each plate was sealed with a non-adhesive material (Type A, BioRad, Hercules, CA), covered with a lid, and wrapped in Parafilm to minimize evaporation. All embryos and larvae were kept in a 26C incubator with a 14:10 h light-dark cycle (with lights on at 08:30 h and off at 22:30 h). […]
Consider `O=C1c2ccccc2C(=O)N1CCc1noc(-c2ccc(CN3CCCCCC3)s2)n1`, for which the AC50 (as a rule, the concentration at which the activity in the assay is half-maximal) is 20.2 µM (active).

As to `Cc1oc2c(NC(=O)c3c(Cl)cccc3Cl)cccc2c1C(C)(C)O`, the AC50 is 8.93 µM (active).

In the case of `O=C(OCCCCCCOC(=O)c1ccccc1)c1ccccc1`, the concentration at half-maximal activity (AC50) is 12.9 µM (active).

As for `CC(C)(c1cc(Br)c(O)c(Br)c1)c1cc(Br)c(O)c(Br)c1`, the half-maximal activity concentration (AC50) is 4.24 µM (active).

For `CC(C)(C)c1cc(/C=C2\SC(N)=NC2=O)cc(C(C)(C)C)c1O`, the concentration at half-maximal activity (AC50) is 4.17 µM (active).

In the case of `COc1cccc([C@H](O)C2CCN(CCc3ccc(F)cc3)CC2)c1OC`, the AC50 is 124 µM (active).

As for `CC[C@H](NC(=O)c1cc(F)ccc1NS(=O)(=O)c1cccc2cccnc12)c1ccccc1`, the molecule was called inactive.

Regarding `O=c1[nH]sc2ccccc12`, the AC50 is 16.4 µM (active).

With `O=C1CCC(C2CCCCC2)CC1`, the concentration at half-maximal activity (AC50) is 60.4 µM (active).

For `CC(C)(C)c1csc(-c2cc3cc(OCc4ccccc4CC(=O)O)ccc3o2)n1`, the AC50 was 1.71 µM (active).

Consider `C[C@]12CC[C@@H]3c4ccc(O)cc4CC[C@H]3[C@@H]1CCC2=O`, for which the outcome was inactive.

For the molecule `CCCCOC(=O)c1ccc(O)cc1`, the AC50 was 5.07 µM (active).

With `CN1C(=O)N(c2ccccc2Br)Cc2cnc(Nc3ccc4c(c3)OCC(CO)O4)nc21` (stereo not given), the concentration at half-maximal activity (AC50) is 4.31 µM (active).

Consider `O=C(O)Cc1cc(I)c(Oc2ccc(O)c(I)c2)c(I)c1`, for which the AC50 is 0.101 µM (active).

On to `Cc1occc1C(=O)Nc1ccc(C(=O)N2CCC(F)(F)/C(=C\C(=O)N3CCC(N4CCCCC4)CC3)c3ccccc32)cc1`, for which the molecule was called inactive.

For `O=C(Nc1ccc(Cl)cc1)Nc1ccc(Cl)c(Cl)c1`, the concentration at half-maximal activity (AC50) is 5.19 µM (active).

Consider `Cc1ncc(CO)c(CO)c1O`, for which the molecule was called inactive.

As for `C[C@]12CC[C@@H]3c4ccc(O)cc4CC[C@H]3[C@@H]1CC[C@H]2O`, the AC50 is 15 µM (active).

Take `CCOC(=O)O[C@H](C)OC(=O)c1ccc2c(c1)cc(C(=O)NC1CCN(C(C)C)CC1)n2Cc1cc(-c2ccc(Cl)s2)on1`: the AC50 is 4.27 µM (active).

In the case of `O=C1O[C@H]([C@@H](O)CO)C(O)=C1O`, the outcome was inactive.

In the case of `CC(O)CC(C)(C)O` (stereo not given), the result was inactive.

`CN(C)C(=O)C1(N2CCCCC2)CCN(CC[C@@]2(c3ccc(Cl)c(Cl)c3)CN(C(=O)c3ccccc3)CCO2)CC1`: the AC50 is 15 µM (active).

Consider `CCN(Cc1cccnc1)C(=O)c1cccc(Cl)c1[C@]1(C)C(=O)N(Cc2ccc(OC)cc2OC)c2ccc(Cl)cc21`, for which the concentration at half-maximal activity (AC50) is 5.26 µM (active).

On to `Cc1cn([C@H]2C[C@H](N=[N+]=[N-])[C@@H](CO)O2)c(=O)[nH]c1=O`, for which the call was inactive.

Consider `CCN(CC)C(=O)c1cc(S(=O)(=O)Cc2ccccc2)c(N2CCC(c3ccccc3)CC2)cc1N(CC)CCN(C)C`, for which the AC50 was 20.7 µM (active).

`NC(=O)c1nc(-c2cccc(-c3cc(F)ccc3OCC(F)(F)C(F)(F)F)c2)n[nH]1`: the concentration at half-maximal activity (AC50) was 1.08 µM (active).

Take `Cc1c2ccccc2c(C)c2c1ccc1ccccc12`: the AC50 is 4.42 µM (active).

For the molecule `O=c1ccc2ccccc2o1`, the call was inactive.

For the molecule `CCCCCCCCOC(=O)c1cc(O)c(O)c(O)c1`, the concentration at half-maximal activity (AC50) is 1.43 µM (active).

On to `Cc1ccc2oc(CN(Cc3ccccc3)C(=O)Nc3c(F)cc(F)cc3F)c(-c3ccc(Cl)cc3)c2c1`, for which the molecule was called inactive.

Turning to `O=c1c(-c2ccc(O)cc2)coc2cc(O)cc(O)c12`, the AC50 was 24.5 µM (active).

On to `NCc1cccc(C2CCN(C(=O)c3ccc(C#Cc4ccccc4F)o3)CC2)c1`, for which the AC50 was 14.5 µM (active).

Turning to `CCCCOC(=O)CC(CC(=O)OCCCC)(OC(C)=O)C(=O)OCCCC`, the AC50 was 4.96 µM (active).

Take `CCCCCCCCCC(=O)O`: the concentration at half-maximal activity (AC50) was 65.8 µM (active).

As to `CC/C(=C(/CC)c1ccc(O)cc1)c1ccc(O)cc1`, the AC50 was 5.03 µM (active).

As to `COc1ccc2cc(S(=O)(=O)N[C@H](CC(=O)N[C@H](Cc3ccc(CN4[C@H](C)CCC[C@@H]4C)cc3)C(=O)N(C)C(C)C)c3ccc4c(c3)OCO4)ccc2c1`, the concentration at half-maximal activity (AC50) is 52.9 µM (active).

Turning to `COc1cc(C(=O)NC2CCN(C)CC2)ccc1Nc1ncc2c(n1)N(C1CCCC1)CC(F)(F)C(=O)N2C`, the AC50 is 24.1 µM (active).

As to `Clc1cc(Cl)c2c(c1)N=C1CCCCCN1C2`, the AC50 was 12.2 µM (active).

As to `O=CCCCC=O`, the outcome was inactive.

Regarding `CCCCCCCC[Si](OCC)(OCC)OCC`, the result was inactive.

The record behind these values is PubChem BioAssay (EPA / NIEHS).
